From PubChem BioAssay (NCI)
About 83,000 compounds went through this panel and 20% of them were active in at least one assay; those are over-represented in the sample as a whole.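 Percent growth is the endpoint: 0 to 100 indicates growth inhibition (40 means 60% inhibition), 0 means no net growth, and negative values indicate cell death.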 Values without a mark were called inactive. The source made the active and inactive calls. Rule for the calls: active = growth percent below 10; inactive = the rest.

system: MDA-MB-468 breast; assay: NCI-60 one-dose screen, 48 h (100 = growth as untreated, 0 = no growth, -100 = all killed); conditions: 10 µM unless noted

Structure (SMILES) | growth
COc1ccc(CN2C(=O)/C(=C\c3cc(OC)c(OC)c(OC)c3)c3ccccc32)cc1 | 5.64% (active)
Cn1c2ccccc2c2ccccc21 | 101%
CCOC(=O)c1cnn(CC(O)c2ccc(F)cc2)c1NC(=O)Nc1ccccc1F (stereo not given) | 85.8%
Cc1nc2c(c(-c3ccccc3)n1)Cc1c(ccc3ccccc13)O2 | 90.5%
CN(C)C(C(N)=O)c1ccc(Cl)cc1 (stereo not given) | 99.2%
CCOc1ccc(-c2nc3ccc(-c4nc5ccc(N6CCN(C)CC6)cc5[nH]4)cc3[nH]2)cc1 | -85.2% (active)
COc1cccc(/C=C2\Cc3ccccc3C2=O)c1 | 99.6%
COc1ccc2cc(-c3cc(OC)c(OC)c(OC)c3)c(=O)oc2c1 | 46.5%
CC1Cc2c(Cl)ncnc2N(C)c2ccc(F)cc21 (stereo not given) | 64.5%
CC1C(/C=N/Nc2ccccc2)C(C#N)(C#N)C1(C#N)C#N (stereo not given) | 91.3%
COc1ccc(Nc2nn3c(C)cc(C)nc3c2C(=O)Nc2ccc(C)cc2)c(OC)c1 | 91.6%
C=C1C(=O)O[C@H]2[C@H]1CC/C(CNC(=O)c1cc3ccccc3[nH]1)=C\CC[C@@]1(C)O[C@@H]21 | -61.7% (active)
CC/C(=C(/c1ccc(Cl)cc1)c1ccc(OCCN(C)C)cc1)c1ccc(Cl)cc1 | 50.7%
CCOC(=O)Oc1c(OC)cc(C(=O)c2ccc(OC)c(OC(=O)CCl)c2OC)cc1OC | 0.206% (active)
CCNc1nnc(COc2ccc(CNC(=O)CCCC/C=C/C(C)C)cc2OC)o1 | 104%
O=C1C(c2ccccc2)=C(N2CCc3ccccc32)OC1(Cl)Cl | 78.4%
CN1CCC(n2cc(Nc3ncc4c(=O)n(-c5c(Cl)cccc5Cl)cc(Br)c4n3)cn2)CC1 | 12.7%
CCC(N)(C(=O)O)c1ccc(F)cc1 (stereo not given) | 105%
C/C(=N\Nc1ccc(Cl)cn1)c1ccccn1 | -41% (active)
O=C1/C=C/[C@@H](O)[C@@H]2C[C@@H](O)C[C@H]2/C=C/CCC[C@H](C(F)(F)F)O1 | -69.1% (active)

Structure (SMILES) | growth
O=Cc1ccc(O)c2ncccc12 | 27.4%
C[n+]1c2ccccc2nc2c(N)cc(N)cc21 | -5.14% (active)
Cc1ccc(/C=C(/C#N)n2nnc3ncccc32)cc1 | 24.4%
CC(C)OC(=O)NNC(=O)c1ccncc1 | 118%
CCN1CCN(Cc2ccc(-c3cc4c(N[C@H](C)c5ccccc5)ncnc4[nH]3)cc2)CC1 | -38.9% (active)
O=C(CNS(=O)(=O)Cc1ccccc1)NNc1ccccc1 | 79.4%
COc1cc(NCC(O)CN(CC(C)C)C2CCCC2)c2ncccc2c1 (stereo not given) | -13.4% (active)
C[n+]1cccc(NC(=O)c2ccc3ccc4ccc(C(=O)Nc5ccc[n+](C)c5)nc4c3n2)c1 | -15.9% (active)
COc1cccc(C2C3=C(COC3=O)N(CCO)c3cc4c(cc32)OCCO4)c1 (stereo not given) | -52.9% (active)
Cn1cc(-c2nc(-c3c[nH]c4ncccc34)cs2)c2cccnc21 | -6.43% (active)
CC1=CSC2=NC(c3ccc(Cl)c(Cl)c3)=CC(c3ccc(Cl)cc3)N12 (stereo not given) | -61.3% (active)
COc1cc(/C=C/C(=O)c2ccc(Nc3ncnc4ccccc34)cc2)cc(OC)c1 | 28.8%
Sc1cccc2cccnc12 | 30%
CCCCNc1cc(-c2cn[nH]c2-c2cc(C)cc(OC)c2)nc(-c2cccnc2)n1 | 78.4%
CCN1C2CCC1/C(=C\c1ccccc1)C(=O)/C2=C/c1ccccc1 | 16.1%
CC1CCc2c(sc3nc(SCC(=O)N/N=C/c4cccc(O)c4O)n(-c4ccccc4)c(=O)c23)C1 (stereo not given) | 77.7%
CCOC(=O)CSSCC(=O)OCC | 117%
COc1ccc(C2c3ccc4ccccc4c3Oc3ncnc(N)c32)cc1 (stereo not given) | 86.6%
Cn1c(=O)c2[nH]c(C(O)c3ccc(Cl)cc3)nc2n(C)c1=O (stereo not given) | 96.7%
CC(C)c1cc(C(=O)O)c(O)c(C(C)C)c1.CC(C)c1cc(C(=O)O)c(O)c(C(C)C)c1.[Mn] | 120%
